{
  "source": "paper PMC7819943",
  "about": "“Rice protein-binding microarrays: a tool to detect cis-acting elements near promoter regions in rice”",
  "note": "Whole data set: some 68,000 sequences, median “fluorescence intensity (a.u.)” near 9,100, cut for the highest 2% near 16,000. Shown is part of a subset that was picked to be rich in the highest values.",
  "data": [
    {"target": "OsWRKY34 (Oryza sativa, UniProt Q0JBA9 1-250)", "sequence (Q0JBA9 entry or part of it)": "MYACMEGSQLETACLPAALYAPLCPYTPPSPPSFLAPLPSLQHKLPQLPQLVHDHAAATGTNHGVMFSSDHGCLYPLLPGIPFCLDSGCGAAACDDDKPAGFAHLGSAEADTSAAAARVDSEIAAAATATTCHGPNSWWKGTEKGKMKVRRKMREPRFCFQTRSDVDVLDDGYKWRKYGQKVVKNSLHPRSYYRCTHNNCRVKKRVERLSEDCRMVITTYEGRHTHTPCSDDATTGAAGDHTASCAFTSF", "assay": "protein-binding microarray (RPBM); PBS, 2% BSA, 51.3 ng/ul salmon testes DNA, 50 uM zinc acetate, 200 nM TF, 25 C, 1 h; high values mean tight binding", "conditions": "protein: recombinant; tags: N-terminal polyhistidine and DsRed monomer fusion (pET32a); label: CyDye5-dUTP incorporated in the synthesized complementary strand; 3' TTTTT single-stranded linker to array surface; dsDNA, one strand shown", "outline": "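For the binding signal, per-feature fluorescence intensity was read in arbitrary units on an Axon 4000B scanner. Before scanning, a 2% BSA-blocked custom Agilent array made double-stranded with Cy5-dUTP was washed after 1 h at 25 °C with 200 nM protein and 50 µM zinc acetate. The proteins were Ni–NTA-purified transcription factors with N-terminal polyhistidine and DsRed fusions, expressed in E. coli BL21-CodonPlus.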", "values": [
      {"sequence": "ATTCAAATTTGTCAAACATTGTTTTCTTCTCTTTCATATCCGGAGTCACCTAGTGCAG", "binding signal": "8650 fluorescence intensity (a.u.)"},
      {"sequence": "CGAGGTGTGTCTCTCTCCCGTTCACCCGTCCGTATCCTTCCGGAGTCACCTAGTGCAG", "binding signal": "11100 fluorescence intensity (a.u.)"},
      {"sequence": "CAGTTTCATCCCTAGGTGGTGGTGGCGGTGCGTGGAGTGACGGAGTCACCTAGTGCAG", "binding signal": "16600 fluorescence intensity (a.u.)"},
      {"sequence": "GGTGACGGCTGGTGTGGGTGTAGGGTGGCCGCGCGGTACGCGGAGTCACCTAGTGCAG", "binding signal": "9460 fluorescence intensity (a.u.)"},
      {"sequence": "CGCCGCCGCTCGCCGACGTCGCCGCCATCGCCATTACAGCCGGAGTCACCTAGTGCAG", "binding signal": "8980 fluorescence intensity (a.u.)"},
      {"sequence": "CAACATACAGGGAGTTTTTACCGGCCGCCCTCTACTCTCACGGAGTCACCTAGTGCAG", "binding signal": "9800 fluorescence intensity (a.u.)"},
      {"sequence": "CACACCTCGCCTCCTCCTCGGCTTGGATCTCGCCGCATCACGGAGTCACCTAGTGCAG", "binding signal": "8210 fluorescence intensity (a.u.)"},
      {"sequence": "CGATTGCCATTGTTCGTGTGTTTTTTCTTGTCTCTTTCCGCGGAGTCACCTAGTGCAG", "binding signal": "11000 fluorescence intensity (a.u.)"},
      {"sequence": "GCTGTGGTCATGGACAGGGGACGGGCTGGGGTCGTCGCGCCGGAGTCACCTAGTGCAG", "binding signal": "8090 fluorescence intensity (a.u.)"},
      {"sequence": "TCCTCTCTGTCTCCGCCGATCTGCTCTGCCGCGACGCGCCCGGAGTCACCTAGTGCAG", "binding signal": "8180 fluorescence intensity (a.u.)"},
      {"sequence": "TCGAGAGGTGGGGAGGGGAGGGGAGCAGAGGGCGGCATCGCGGAGTCACCTAGTGCAG", "binding signal": "18600 fluorescence intensity (a.u.)"},
      {"sequence": "ATTGAGCGATTTTCGGTATTTCACGATGGGTTATATTTTACGGAGTCACCTAGTGCAG", "binding signal": "8720 fluorescence intensity (a.u.)"},
      {"sequence": "ACCCCAACGCAACCACTCTTCTCTACTACAATCGTTACTCCGGAGTCACCTAGTGCAG", "binding signal": "9310 fluorescence intensity (a.u.)"},
      {"sequence": "TTATCAATATCTCTCTCTCGGCGCGTATAGCCGTCGCGCGCGGAGTCACCTAGTGCAG", "binding signal": "8690 fluorescence intensity (a.u.)"},
      {"sequence": "GCCATTCCACATCAGTCCGTGCCGCTCTCTGCCCATTCTCCGGAGTCACCTAGTGCAG", "binding signal": "18900 fluorescence intensity (a.u.)"},
      {"sequence": "GGGTGGAGGAGGGGACTTCGGGAGGGCGGTGGCGAGGGCGCGGAGTCACCTAGTGCAG", "binding signal": "16400 fluorescence intensity (a.u.)"},
      {"sequence": "CCTTCACCTGGTAATCATTTCGATGCATTCATTTCCCTATCGGAGTCACCTAGTGCAG", "binding signal": "8470 fluorescence intensity (a.u.)"},
      {"sequence": "CTAGCTTTGAGGTGGAGGTGGTGGTGGAGGAGGAGGAGGACGGAGTCACCTAGTGCAG", "binding signal": "12600 fluorescence intensity (a.u.)"},
      {"sequence": "GAGGACTGGGGAGGGCGGGGAGAGGGGAGGGCGTCGCGTGCGGAGTCACCTAGTGCAG", "binding signal": "24500 fluorescence intensity (a.u.)"},
      {"sequence": "TTGGTCGCATTTCGGGTGGTGGTGGTGGTGGTGGTGGTGGCGGAGTCACCTAGTGCAG", "binding signal": "13200 fluorescence intensity (a.u.)"},
      {"sequence": "ATGGTTGGTTTCGTGCTCTGTTTTTTTTTGGGAGAATTCGCGGAGTCACCTAGTGCAG", "binding signal": "12800 fluorescence intensity (a.u.)"},
      {"sequence": "CCTCCTTTCCTAAATATTTGACGCCGTTGACTTTTTTAAACGGAGTCACCTAGTGCAG", "binding signal": "13500 fluorescence intensity (a.u.)"},
      {"sequence": "GTATGGTACAGCACATTTCTCTGTTCAAGTGTTCATTATGCGGAGTCACCTAGTGCAG", "binding signal": "8610 fluorescence intensity (a.u.)"},
      {"sequence": "GGGAAACCAGGCTATCCTCTTGGTCACTCTGCACCAATTCCGGAGTCACCTAGTGCAG", "binding signal": "10500 fluorescence intensity (a.u.)"},
      {"sequence": "AACTCATCTGACAGTGATCCATCGTCCTTTTTCTTTGACTCGGAGTCACCTAGTGCAG", "binding signal": "10100 fluorescence intensity (a.u.)"},
      {"sequence": "TTCATATTCTTTTTTTTTTCGAGGTCATACTTTTTAATTCCGGAGTCACCTAGTGCAG", "binding signal": "12200 fluorescence intensity (a.u.)"},
      {"sequence": "ACTGTTCATTGTTGATGGCCTTTTCCAAAAACTAGAAAAGCGGAGTCACCTAGTGCAG", "binding signal": "8460 fluorescence intensity (a.u.)"},
      {"sequence": "CTCGACCACACATATATGTTCGATACATTCCATATCTTCCCGGAGTCACCTAGTGCAG", "binding signal": "10700 fluorescence intensity (a.u.)"},
      {"sequence": "GTCTCCGCCATCGTTGTCGCCGTCGCCTCGCGCCACCACGCGGAGTCACCTAGTGCAG", "binding signal": "8230 fluorescence intensity (a.u.)"},
      {"sequence": "ATACTGAGAAAGTGCCAAGTTTTTGTCTGCTTCATGTAACCGGAGTCACCTAGTGCAG", "binding signal": "8110 fluorescence intensity (a.u.)"},
      {"sequence": "ACCTCTGTTTTTAATAGATGACGTGTCGTTGACTTTTTATCGGAGTCACCTAGTGCAG", "binding signal": "13300 fluorescence intensity (a.u.)"},
      {"sequence": "CATTTATCTATTTATCTATCTATATATATTATATTATATTCGGAGTCACCTAGTGCAG", "binding signal": "8560 fluorescence intensity (a.u.)"},
      {"sequence": "AGTTGGGCAGCAGTGGGTTGTGATATACTATGTGAATTATCGGAGTCACCTAGTGCAG", "binding signal": "9100 fluorescence intensity (a.u.)"},
      {"sequence": "TGAGTCCTTACCTCTCTCTCTCCAATGTTCGTCTGCGGCACGGAGTCACCTAGTGCAG", "binding signal": "8390 fluorescence intensity (a.u.)"},
      {"sequence": "CTGCGTTTATTTGGGTTTATTTGGGGCTGAGAGAGTACATCGGAGTCACCTAGTGCAG", "binding signal": "13800 fluorescence intensity (a.u.)"},
      {"sequence": "CACTTTATTTTTGAAAATTCGGGTGGGTAAGCTGGTGACTCGGAGTCACCTAGTGCAG", "binding signal": "19200 fluorescence intensity (a.u.)"},
      {"sequence": "TCCTTGCTCCATCAGTATTACACCACCCAACACAAGCTCACGGAGTCACCTAGTGCAG", "binding signal": "8870 fluorescence intensity (a.u.)"},
      {"sequence": "AAACATGTGCTAAAAAGTCAACGGTGTCAAACATTTTGAACGGAGTCACCTAGTGCAG", "binding signal": "10400 fluorescence intensity (a.u.)"},
      {"sequence": "CGTGGGTAATTTGGTTCCTCTTCTTTTTTTGGCTTCCTTTCGGAGTCACCTAGTGCAG", "binding signal": "8440 fluorescence intensity (a.u.)"},
      {"sequence": "TGTGGTGGAGGCCGGCTGGGTTCTCTTGGGGTTTGGCCGGCGGAGTCACCTAGTGCAG", "binding signal": "10400 fluorescence intensity (a.u.)"},
      {"sequence": "CTTACTACCTCCGTATTTTAGTGTATGATGCCGTTGACTTCGGAGTCACCTAGTGCAG", "binding signal": "14500 fluorescence intensity (a.u.)"},
      {"sequence": "CGTTATTCCGCTGTTGTTTTTTTTTTCTTTTGTAAGTATGCGGAGTCACCTAGTGCAG", "binding signal": "17500 fluorescence intensity (a.u.)"},
      {"sequence": "AGCAGAGATTTTTACCACGTGTCTCAACAAATAGCCACATCGGAGTCACCTAGTGCAG", "binding signal": "8050 fluorescence intensity (a.u.)"},
      {"sequence": "ATTGGTCGTCTTGCTGAGCTCTCGTACTTGGATCTCTCTACGGAGTCACCTAGTGCAG", "binding signal": "11100 fluorescence intensity (a.u.)"},
      {"sequence": "GGTGAGGTGGTGGTGGTGGTGGTCGGGAAGTGGCGGCGCCCGGAGTCACCTAGTGCAG", "binding signal": "16100 fluorescence intensity (a.u.)"}
    ]}
  ]
}
